Source: PubChem BioAssay (NCATS)

Assay: High-throughput drug toxicity screening in the BPDCN cell line Gen2.2 (AID 1224824)
Details: Gen2.2 BPDCN cells; at 45.8 µM (top of the series) unless noted
Source text: Blastic plasmacytoid dendritic cell neoplasm (BPDCN) is a rare, aggressive and largely incurable hematologic malignancy originating from plasmacytoid dendritic cells (pDCs). Although an initial response to chemotherapy is common, BPDCN prognosis is extremely poor and most patients relapse with drug-resistant disease leading to a median overall survival of ~1 year after diagnosis. To explore novel potential therapeutic strategies in BPDCN, we performed a high-throughput drug toxicity screening in BPDCN cell liens, using of a library of 1,912 small molecules, enriched for compounds that are either approved or in early stages of development for cancer therapy.
A total of 500 exponentially growing Gen2.2 cells were seeded per well in 5 uL of media (RPMI + Glutamine, without phenol red plus10% FBS and 1X Pen/Strep) into 1536-well solid white high base tissue culture treated Greiner One Bio Plates (789173-F), using a multidrop combi dispenser and a small sterile cassette. Compounds and controls totaling 23nL per well (negative control DMSO and positive control 9.2 uM Bortezomib-final) were immediately added to the plates using a 1536 head pin tool from Kalypsys. The plates were then covered with stainless steel gasket lids from Kalypsys and incubated for 48 hours at 37C under 95% relative humidity with 5% CO2. After 48 hours, the plates were removed and allowed to reach room temperature before 3 uL of Cell Titer Glo reagent (Promega) were added using an Aurora Flying Reagent Dispenser Bioraptor. The plates were then spun at 1000 rpms to remove bubbles and incubated for 15 minutes at room temperature before reading on a ViewLux using a luminescent filter with a 10 second exposure. The relative luciferase units were used to calculated percent activity using DMSO as 100% and Bortezomib as 0%.

Q: With `COCCCOc1cc(C[C@@H](C[C@H](N)[C@@H](O)C[C@H](C(=O)NCC(C)(C)C(N)=O)C(C)C)C(C)C)ccc1OC` as the compound, how does the cell viability, % of control (lower = more cytotoxic) read?
A: Its cell viability, % of control (lower = more cytotoxic) is 148%.

Q: Which cell viability, % of control (lower = more cytotoxic) does the source give for `CNC(=O)c1cc(Oc2ccc(NC(=O)Nc3ccc(Cl)c(C(F)(F)F)c3)cc2)ccn1` here?
A: Its cell viability, % of control (lower = more cytotoxic) is 2.89%.

Q: For `CCN[C@H]1C[C@H](C)S(=O)(=O)c2sc(S(N)(=O)=O)cc21`, which cell viability, % of control (lower = more cytotoxic) is on record?
A: The cell viability, % of control (lower = more cytotoxic) was 71.7%.

Q: With `O=C(O)c1cn(C2CC2)c2cc(N3CCNCC3)c(F)cc2c1=O` as the compound, how does the cell viability, % of control (lower = more cytotoxic) read?
A: Its cell viability, % of control (lower = more cytotoxic) is 138%.

Q: With `CC(C)C1CCC(C(=O)N[C@H](Cc2ccccc2)C(=O)O)CC1` (stereo not given in full) as the compound, how does the cell viability, % of control (lower = more cytotoxic) read?
A: The cell viability, % of control (lower = more cytotoxic) was 139%.

Q: Which cell viability, % of control (lower = more cytotoxic) does the source give for `O=P(O)(O)C(O)(Cc1cccnc1)P(=O)(O)O` here?
A: The cell viability, % of control (lower = more cytotoxic) was 147%.

Q: Which cell viability, % of control (lower = more cytotoxic) does the source give for `NC(=O)c1cccnc1` here?
A: The cell viability, % of control (lower = more cytotoxic) was 114%.

Q: For `COC(=O)Nc1nc2ccc(S(=O)c3ccccc3)cc2[nH]1` (stereo not given), which cell viability, % of control (lower = more cytotoxic) is on record?
A: The cell viability, % of control (lower = more cytotoxic) was 86.3%.

Q: With `CCOC(=O)[C@H](CCc1ccccc1)N[C@H]1CS[C@H](c2cccs2)CN(CC(=O)O)C1=O` as the compound, how does the cell viability, % of control (lower = more cytotoxic) read?
A: Its cell viability, % of control (lower = more cytotoxic) is 189%.

Q: For `COc1ncnc(NS(=O)(=O)c2ccc(N)cc2)c1OC`, which cell viability, % of control (lower = more cytotoxic) is on record?
A: Its cell viability, % of control (lower = more cytotoxic) is 106%.

Q: Which cell viability, % of control (lower = more cytotoxic) does the source give for `CN(C)c1ccc(C(=C2C=CC(=[N+](C)C)C=C2)c2ccc(N(C)C)cc2)cc1` here?
A: The cell viability, % of control (lower = more cytotoxic) was 1.19%.

Q: With `CCn1cc(C(=O)O)c(=O)c2cc(F)c(N3CCNCC3)nc21` as the compound, how does the cell viability, % of control (lower = more cytotoxic) read?
A: Its cell viability, % of control (lower = more cytotoxic) is 194%.

Q: For `CC1(C)[C@H](C(=O)O)N2C(=O)C[C@H]2S1(=O)=O`, which cell viability, % of control (lower = more cytotoxic) is on record?
A: Its cell viability, % of control (lower = more cytotoxic) is 240%.

Q: For `CCN1CCCC1CNC(=O)c1cc(S(N)(=O)=O)ccc1OC` (stereo not given), which cell viability, % of control (lower = more cytotoxic) is on record?
A: The cell viability, % of control (lower = more cytotoxic) was 128%.

Q: For `CCOCC(O)COc1ccc(NC(=O)CC[S+](C)C)cc1` (stereo not given), which cell viability, % of control (lower = more cytotoxic) is on record?
A: Its cell viability, % of control (lower = more cytotoxic) is 120%.

Q: With `Cc1cccc(Nc2ccncc2S(=O)(=O)NC(=O)NC(C)C)c1` as the compound, how does the cell viability, % of control (lower = more cytotoxic) read?
A: The cell viability, % of control (lower = more cytotoxic) was 90.1%.

Q: For `COC(=O)Nc1nc2ccc(Sc3ccccc3)cc2[nH]1`, which cell viability, % of control (lower = more cytotoxic) is on record?
A: The cell viability, % of control (lower = more cytotoxic) was 61%.

Q: With `COc1cccc(N(C)C(=S)Oc2ccc3c(c2)CCCC3)n1` as the compound, how does the cell viability, % of control (lower = more cytotoxic) read?
A: Its cell viability, % of control (lower = more cytotoxic) is 245%.

Q: With `CCCOc1ccc(C(=O)OCCN(CC)CC)cc1N` as the compound, how does the cell viability, % of control (lower = more cytotoxic) read?
A: Its cell viability, % of control (lower = more cytotoxic) is 177%.

Q: Which cell viability, % of control (lower = more cytotoxic) does the source give for `Cc1nnc(C(=O)NC(C)(C)c2nc(C(=O)NCc3ccc(F)cc3)c(O)c(=O)n2C)o1` here?
A: The cell viability, % of control (lower = more cytotoxic) was 126%.

Q: With `CN(C)CCc1c[nH]c2ccc(CS(=O)(=O)N3CCCC3)cc12` as the compound, how does the cell viability, % of control (lower = more cytotoxic) read?
A: Its cell viability, % of control (lower = more cytotoxic) is 25%.

Q: With `O=C(O)CSCC(=O)NC1CCSC1=O` (stereo not given) as the compound, how does the cell viability, % of control (lower = more cytotoxic) read?
A: Its cell viability, % of control (lower = more cytotoxic) is 118%.

Q: For `CCCCc1oc2ccc(NS(C)(=O)=O)cc2c1C(=O)c1ccc(OCCCN(CCCC)CCCC)cc1`, which cell viability, % of control (lower = more cytotoxic) is on record?
A: Its cell viability, % of control (lower = more cytotoxic) is 5.11%.

Q: With `O=C(O)C1CCCN(CCC=C(c2ccccc2)c2ccccc2)C1` (stereo not given) as the compound, how does the cell viability, % of control (lower = more cytotoxic) read?
A: The cell viability, % of control (lower = more cytotoxic) was 145%.

Q: Which cell viability, % of control (lower = more cytotoxic) does the source give for `CCCCS(=N)(=O)CCC(N)C(=O)O` (stereo not given) here?
A: The cell viability, % of control (lower = more cytotoxic) was 17.3%.

Q: Which cell viability, % of control (lower = more cytotoxic) does the source give for `O=c1oc2c(O)c(O)cc3c(=O)oc4c(O)c(O)cc1c4c23` here?
A: Its cell viability, % of control (lower = more cytotoxic) is 225%.

Q: With `CCn1cc(C(=O)O)c(=O)c2cc(F)c(N3CCNCC3)cc21` as the compound, how does the cell viability, % of control (lower = more cytotoxic) read?
A: The cell viability, % of control (lower = more cytotoxic) was 113%.

Q: With `CC[C@H](NC(C)C)[C@H](O)c1ccc(O)c2[nH]c(=O)ccc12` as the compound, how does the cell viability, % of control (lower = more cytotoxic) read?
A: Its cell viability, % of control (lower = more cytotoxic) is 160%.

Q: Which cell viability, % of control (lower = more cytotoxic) does the source give for `CC(N)C12CC3CC(CC(C3)C1)C2` (stereo not given) here?
A: The cell viability, % of control (lower = more cytotoxic) was 175%.

Q: For `CC(=O)CC(c1ccccc1)c1c(O)c2ccccc2oc1=O` (stereo not given), which cell viability, % of control (lower = more cytotoxic) is on record?
A: Its cell viability, % of control (lower = more cytotoxic) is 66.7%.

Q: With `CS(=O)(=O)c1ccc([C@@H](O)[C@@H](CO)NC(=O)C(Cl)Cl)cc1` as the compound, how does the cell viability, % of control (lower = more cytotoxic) read?
A: Its cell viability, % of control (lower = more cytotoxic) is 94.5%.

Q: For `C[C@@H]1C[C@H]2[C@@H]3CCC4=CC(=O)C=C[C@]4(C)[C@@]3(Cl)[C@@H](O)C[C@]2(C)[C@@]1(OC(=O)c1ccco1)C(=O)CCl`, which cell viability, % of control (lower = more cytotoxic) is on record?
A: Its cell viability, % of control (lower = more cytotoxic) is 4.47%.

Q: With `CC(C)NCC(O)c1ccc(NS(C)(=O)=O)cc1` (stereo not given) as the compound, how does the cell viability, % of control (lower = more cytotoxic) read?
A: The cell viability, % of control (lower = more cytotoxic) was 203%.

Q: Which cell viability, % of control (lower = more cytotoxic) does the source give for `COc1ccc2cc3[n+](cc2c1OC)CCc1cc2c(cc1-3)OCO2` here?
A: The cell viability, % of control (lower = more cytotoxic) was 19.2%.

Q: Which cell viability, % of control (lower = more cytotoxic) does the source give for `NC(N)=NC(N)=NCCc1ccccc1` here?
A: The cell viability, % of control (lower = more cytotoxic) was 88%.

Q: With `CN(C)CCc1c[nH]c2ccc(C[C@H]3COC(=O)N3)cc12` as the compound, how does the cell viability, % of control (lower = more cytotoxic) read?
A: The cell viability, % of control (lower = more cytotoxic) was 88.7%.

Q: Which cell viability, % of control (lower = more cytotoxic) does the source give for `N[C@@H](Cc1ccc(O)c(O)c1)C(=O)O` here?
A: Its cell viability, % of control (lower = more cytotoxic) is 94.2%.

Q: Which cell viability, % of control (lower = more cytotoxic) does the source give for `O=C(NCC1CN(c2ccc(N3CCOCC3=O)cc2)C(=O)O1)c1ccc(Cl)s1` (stereo not given) here?
A: The cell viability, % of control (lower = more cytotoxic) was 29.6%.

Q: For `O=NN(CCCl)C(=O)NC1CCCCC1`, which cell viability, % of control (lower = more cytotoxic) is on record?
A: Its cell viability, % of control (lower = more cytotoxic) is 110%.

Q: For `Cc1c(-c2ccc(O)cc2)n(Cc2ccc(OCCN3CCCCCC3)cc2)c2ccc(O)cc12`, which cell viability, % of control (lower = more cytotoxic) is on record?
A: Its cell viability, % of control (lower = more cytotoxic) is 158%.
